According to paper PMC11006913:
Changes are numbered by the printed parent chain.

Key:
Assay in all cases: PBM; 200 nM protein, PBS
Settings in all cases: dsDNA, one strand shown
SIX6 [1] = molecular target: T1, SIX6 (Homo sapiens, UniProt O95475 114-200, T165P)
T1 sequence: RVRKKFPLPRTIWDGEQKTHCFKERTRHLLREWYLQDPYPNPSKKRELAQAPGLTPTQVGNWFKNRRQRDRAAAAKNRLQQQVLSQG

SIX6 [2] = molecular target: T2, SIX6 (Homo sapiens, UniProt O95475 114-200, H141N)
T2 sequence: T1 sequence with H28N, P52T

SIX6 [3] = molecular target: T3, SIX6 (Homo sapiens, UniProt O95475 114-200, L167M)
T3 sequence: T1 sequence with P52T, L54M

SIX6 [4] = molecular target: T4, SIX6 (Homo sapiens, UniProt O95475 114-200, T139Q)
T4 sequence: T1 sequence with T26Q, P52T

SIX6 [5] = molecular target: T5, SIX6 (Homo sapiens, UniProt O95475 114-200, T165A)
T5 sequence: T1 sequence with P52A

PRRX1 [6] = molecular target: PRRX1 (Homo sapiens, UniProt P54821 80-166, F113S)
PRRX1 (Homo sapiens, UniProt P54821 80-166, F113S), sequence (P54821 80-166 F113S): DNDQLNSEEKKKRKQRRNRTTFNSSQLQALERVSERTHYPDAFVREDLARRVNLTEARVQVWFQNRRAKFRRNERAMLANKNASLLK

PRRX1 [7] = molecular target: PRRX1 (Homo sapiens, UniProt P54821 80-166)
PRRX1 (Homo sapiens, UniProt P54821 80-166), sequence (P54821 80-166): as the sequence (P54821 80-166 F113S) above, with S34F counted along it

SIX6 [8] = molecular target: T6, SIX6 (Homo sapiens, UniProt O95475 114-200, T165G)
T6 sequence: T1 sequence with P52G

SIX6 [9] = molecular target: T7, SIX6 (Homo sapiens, UniProt O95475 114-200, L167V)
T7 sequence: T1 sequence with P52T, L54V

SIX6 [10] = molecular target: T8, SIX6 (Homo sapiens, UniProt O95475 114-200)
T8 sequence: T1 sequence with P52T

SIX6 [11] = molecular target: T9, SIX6 (Homo sapiens, UniProt O95475 114-200, T165I)
T9 sequence: T1 sequence with P52I

PAX4 [12] = molecular target: T10, PAX4 (Homo sapiens, UniProt O43316 9-242)
T10 sequence: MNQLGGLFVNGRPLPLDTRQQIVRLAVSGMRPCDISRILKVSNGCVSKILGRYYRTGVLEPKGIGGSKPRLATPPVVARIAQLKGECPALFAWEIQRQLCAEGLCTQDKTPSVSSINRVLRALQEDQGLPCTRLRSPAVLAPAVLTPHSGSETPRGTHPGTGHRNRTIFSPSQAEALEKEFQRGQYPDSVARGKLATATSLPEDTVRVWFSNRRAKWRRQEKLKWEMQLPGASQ

ALX1 [13] = molecular target: ALX1 (Homo sapiens, UniProt Q15699 118-204, L144V)
ALX1 (Homo sapiens, UniProt Q15699 118-204, L144V), sequence (Q15699 118-204 L144V): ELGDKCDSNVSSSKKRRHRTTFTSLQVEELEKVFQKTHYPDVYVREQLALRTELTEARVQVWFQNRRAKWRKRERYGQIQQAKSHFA

ALX1 [14] = molecular target: ALX1 (Homo sapiens, UniProt Q15699 118-204, L144R)
ALX1 (Homo sapiens, UniProt Q15699 118-204, L144R), sequence (Q15699 118-204 L144R): as the sequence (Q15699 118-204 L144V) above, with V27R counted along it

PAX4 [15] = molecular target: T11, PAX4 (Homo sapiens, UniProt O43316 9-242, F177V)
T11 sequence: T10 sequence with F169V

PAX4 [16] = molecular target: T12, PAX4 (Homo sapiens, UniProt O43316 9-242, F177Y)
T12 sequence: T10 sequence with F169Y

ALX1 [17] = molecular target: ALX1 (Homo sapiens, UniProt Q15699 118-204)
ALX1 (Homo sapiens, UniProt Q15699 118-204), sequence (Q15699 118-204): as the sequence (Q15699 118-204 L144V) above, with V27L counted along it

VENTX = molecular target: T13, VENTX (Homo sapiens, UniProt O95231 78-163, Y115F)
T13 sequence: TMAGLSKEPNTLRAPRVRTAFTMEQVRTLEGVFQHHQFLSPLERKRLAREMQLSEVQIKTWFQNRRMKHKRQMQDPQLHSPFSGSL

HOXA2 [18] = molecular target: HOXA2 (Homo sapiens, UniProt O43364 129-215, R185T)
HOXA2 (Homo sapiens, UniProt O43364 129-215, R185T), sequence (O43364 129-215 R185T): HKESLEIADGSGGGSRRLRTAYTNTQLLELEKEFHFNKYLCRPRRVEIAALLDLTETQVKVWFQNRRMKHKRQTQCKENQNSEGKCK

MSX2 = MSX2 (Homo sapiens, UniProt P35548 130-214, R199I)
MSX2, sequence (P35548 130-214 R199I): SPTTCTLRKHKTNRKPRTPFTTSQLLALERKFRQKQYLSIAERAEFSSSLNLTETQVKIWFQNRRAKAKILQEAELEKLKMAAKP

HOXA2 [19] = molecular target: HOXA2 (Homo sapiens, UniProt O43364 129-215, R185K)
HOXA2 (Homo sapiens, UniProt O43364 129-215, R185K), sequence (O43364 129-215 R185K): as the sequence (O43364 129-215 R185T) above, with T57K counted along it

ALX3 [20] = molecular target: ALX3 (Homo sapiens, UniProt O95076 139-225, N203Q)
ALX3 (Homo sapiens, UniProt O95076 139-225, N203Q), sequence (O95076 139-225 N203Q): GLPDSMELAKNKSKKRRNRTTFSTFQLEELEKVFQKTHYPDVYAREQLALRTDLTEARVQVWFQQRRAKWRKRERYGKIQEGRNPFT

ALX3 [21] = molecular target: ALX3 (Homo sapiens, UniProt O95076 139-225)
ALX3 (Homo sapiens, UniProt O95076 139-225), sequence (O95076 139-225): as the sequence (O95076 139-225 N203Q) above, with Q65N counted along it

ALX3 [22] = molecular target: ALX3 (Homo sapiens, UniProt O95076 139-225, N203S)
ALX3 (Homo sapiens, UniProt O95076 139-225, N203S), sequence (O95076 139-225 N203S): as the sequence (O95076 139-225 N203Q) above, with Q65S counted along it

HOXB6 [23] = molecular target: HOXB6 (Homo sapiens, UniProt P17509 132-218, K202E)
HOXB6 (Homo sapiens, UniProt P17509 132-218, K202E), sequence (P17509 132-218 K202E): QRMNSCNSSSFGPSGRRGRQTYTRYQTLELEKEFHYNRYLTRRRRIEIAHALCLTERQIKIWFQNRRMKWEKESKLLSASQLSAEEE

HOXA4 = HOXA4 (Homo sapiens, UniProt Q00056 201-287, R217L)
HOXA4, sequence (Q00056 201-287 R217L): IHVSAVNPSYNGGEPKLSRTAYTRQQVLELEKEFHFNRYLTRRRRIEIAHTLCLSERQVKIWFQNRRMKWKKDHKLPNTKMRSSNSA

HOXB6 [24] = molecular target: HOXB6 (Homo sapiens, UniProt P17509 132-218)
HOXB6 (Homo sapiens, UniProt P17509 132-218), sequence (P17509 132-218): as the sequence (P17509 132-218 K202E) above, with E71K counted along it

CCCGATAC
binding signal (SIX6 [1]): 9.17 upbm affinity estimate (log intensity, higher = more binding, comparable within an allelic series)

CGGATCGC
binding signal (SIX6 [1]): 9.17 upbm affinity estimate (log intensity, higher = more binding, comparable within an allelic series)

ACGGATCG
binding signal (SIX6 [1]): 9.19 upbm affinity estimate (log intensity, higher = more binding, comparable within an allelic series)

GATATGGC
binding signal (SIX6 [1]): 9.27 upbm affinity estimate (log intensity, higher = more binding, comparable within an allelic series)

ACTACAAT
binding signal (SIX6 [1]): 10.1 upbm affinity estimate (log intensity, higher = more binding, comparable within an allelic series)

CCGGATCA
binding signal (SIX6 [1]): 9.33 upbm affinity estimate (log intensity, higher = more binding, comparable within an allelic series)

GCGATCCC
binding signal (SIX6 [1]): 9.24 upbm affinity estimate (log intensity, higher = more binding, comparable within an allelic series)

GGGATACC
binding signal (SIX6 [1]): 9.29 upbm affinity estimate (log intensity, higher = more binding, comparable within an allelic series)

GCGATACC
binding signal (SIX6 [2]): 11 upbm affinity estimate (log intensity, higher = more binding, comparable within an allelic series) | binding signal (SIX6 [1]): 9.27 upbm affinity estimate (log intensity, higher = more binding, comparable within an allelic series) | binding signal (SIX6 [3]): 10.3 upbm affinity estimate (log intensity, higher = more binding, comparable within an allelic series) | binding signal (SIX6 [4]): 11.1 upbm affinity estimate (log intensity, higher = more binding, comparable within an allelic series)

GGATCCAC
binding signal (SIX6 [1]): 9.18 upbm affinity estimate (log intensity, higher = more binding, comparable within an allelic series)

CGGATACC
binding signal (SIX6 [1]): 9.26 upbm affinity estimate (log intensity, higher = more binding, comparable within an allelic series)

CCGTATCC
binding signal (SIX6 [1]): 9.24 upbm affinity estimate (log intensity, higher = more binding, comparable within an allelic series)

CGATACAC
binding signal (SIX6 [2]): 11.1 upbm affinity estimate (log intensity, higher = more binding, comparable within an allelic series) | binding signal (SIX6 [4]): 11.2 upbm affinity estimate (log intensity, higher = more binding, comparable within an allelic series) | binding signal (SIX6 [5]): 11 upbm affinity estimate (log intensity, higher = more binding, comparable within an allelic series)

AGATCCGC
binding signal (SIX6 [1]): 9.23 upbm affinity estimate (log intensity, higher = more binding, comparable within an allelic series)

AGGGATCG
binding signal (SIX6 [1]): 9.2 upbm affinity estimate (log intensity, higher = more binding, comparable within an allelic series)

GGGGATAC
binding signal (SIX6 [1]): 9.17 upbm affinity estimate (log intensity, higher = more binding, comparable within an allelic series)

AATCATGT
binding signal (PRRX1 [6]): 10.4 upbm affinity estimate (log intensity, higher = more binding, comparable within an allelic series) | binding signal (PRRX1 [7]): 12.2 upbm affinity estimate (log intensity, higher = more binding, comparable within an allelic series)

CATATCAC
binding signal (SIX6 [2]): 11.1 upbm affinity estimate (log intensity, higher = more binding, comparable within an allelic series) | binding signal (SIX6 [8]): 11.1 upbm affinity estimate (log intensity, higher = more binding, comparable within an allelic series) | binding signal (SIX6 [5]): 11 upbm affinity estimate (log intensity, higher = more binding, comparable within an allelic series) | binding signal (SIX6 [9]): 10.9 upbm affinity estimate (log intensity, higher = more binding, comparable within an allelic series)

GGATACCC
binding signal (SIX6 [1]): 9.29 upbm affinity estimate (log intensity, higher = more binding, comparable within an allelic series)

CATAACAC
binding signal (SIX6 [2]): 10 upbm affinity estimate (log intensity, higher = more binding, comparable within an allelic series) | binding signal (SIX6 [8]): 10.3 upbm affinity estimate (log intensity, higher = more binding, comparable within an allelic series) | binding signal (SIX6 [4]): 10.4 upbm affinity estimate (log intensity, higher = more binding, comparable within an allelic series) | binding signal (SIX6 [5]): 10.1 upbm affinity estimate (log intensity, higher = more binding, comparable within an allelic series) | binding signal (SIX6 [10]): 10.1 upbm affinity estimate (log intensity, higher = more binding, comparable within an allelic series) | binding signal (SIX6 [11]): 10.1 upbm affinity estimate (log intensity, higher = more binding, comparable within an allelic series)

GCCGATAC
binding signal (SIX6 [1]): 9.22 upbm affinity estimate (log intensity, higher = more binding, comparable within an allelic series)

CGGATCAG
binding signal (SIX6 [1]): 9.26 upbm affinity estimate (log intensity, higher = more binding, comparable within an allelic series)

CGTGATCC
binding signal (SIX6 [1]): 9.16 upbm affinity estimate (log intensity, higher = more binding, comparable within an allelic series)

CCCCTATC
binding signal (SIX6 [1]): 9.29 upbm affinity estimate (log intensity, higher = more binding, comparable within an allelic series)

CCGGTATC
binding signal (SIX6 [1]): 9.21 upbm affinity estimate (log intensity, higher = more binding, comparable within an allelic series)

CCGATCCG
binding signal (SIX6 [1]): 9.19 upbm affinity estimate (log intensity, higher = more binding, comparable within an allelic series)

CCGATACG
binding signal (SIX6 [1]): 9.12 upbm affinity estimate (log intensity, higher = more binding, comparable within an allelic series)

CCGGATCC
binding signal (SIX6 [1]): 9.14 upbm affinity estimate (log intensity, higher = more binding, comparable within an allelic series)

ACGGATAA
binding signal (PAX4 [12]): 10.8 upbm affinity estimate (log intensity, higher = more binding, comparable within an allelic series) | binding signal (ALX1 [13]): 8.5 upbm affinity estimate (log intensity, higher = more binding, comparable within an allelic series) | binding signal (ALX1 [14]): 8.23 upbm affinity estimate (log intensity, higher = more binding, comparable within an allelic series) | binding signal (PAX4 [15]): 10.1 upbm affinity estimate (log intensity, higher = more binding, comparable within an allelic series) | binding signal (PAX4 [16]): 10.2 upbm affinity estimate (log intensity, higher = more binding, comparable within an allelic series) | binding signal (ALX1 [17]): 8.73 upbm affinity estimate (log intensity, higher = more binding, comparable within an allelic series)

CTAATCAC
binding signal (VENTX): 11.7 upbm affinity estimate (log intensity, higher = more binding, comparable within an allelic series) | binding signal (HOXA2 [18]): 12.7 upbm affinity estimate (log intensity, higher = more binding, comparable within an allelic series) | binding signal (MSX2): 11.1 upbm affinity estimate (log intensity, higher = more binding, comparable within an allelic series) | binding signal (HOXA2 [19]): 13.3 upbm affinity estimate (log intensity, higher = more binding, comparable within an allelic series)

CGATTAGA
binding signal (VENTX): 10.8 upbm affinity estimate (log intensity, higher = more binding, comparable within an allelic series)

GATACGCC
binding signal (SIX6 [1]): 9.27 upbm affinity estimate (log intensity, higher = more binding, comparable within an allelic series)

AATCGTAT
binding signal (PAX4 [12]): 10.8 upbm affinity estimate (log intensity, higher = more binding, comparable within an allelic series) | binding signal (PAX4 [15]): 10.3 upbm affinity estimate (log intensity, higher = more binding, comparable within an allelic series)

AATCGGTC
binding signal (VENTX): 10.1 upbm affinity estimate (log intensity, higher = more binding, comparable within an allelic series)

GTCGATTA
binding signal (VENTX): 10.9 upbm affinity estimate (log intensity, higher = more binding, comparable within an allelic series)

GCTATCAC
binding signal (SIX6 [1]): 9.24 upbm affinity estimate (log intensity, higher = more binding, comparable within an allelic series)

AAATGGGT
binding signal (VENTX): 10.2 upbm affinity estimate (log intensity, higher = more binding, comparable within an allelic series) | binding signal (ALX3 [20]): 8.27 upbm affinity estimate (log intensity, higher = more binding, comparable within an allelic series) | binding signal (ALX3 [21]): 9.3 upbm affinity estimate (log intensity, higher = more binding, comparable within an allelic series) | binding signal (ALX3 [22]): 8.31 upbm affinity estimate (log intensity, higher = more binding, comparable within an allelic series)

ACCGATCG
binding signal (SIX6 [1]): 9.18 upbm affinity estimate (log intensity, higher = more binding, comparable within an allelic series)

CGGGTATC
binding signal (SIX6 [1]): 9.28 upbm affinity estimate (log intensity, higher = more binding, comparable within an allelic series) | binding signal (SIX6 [4]): 11.1 upbm affinity estimate (log intensity, higher = more binding, comparable within an allelic series)

GATTTTCA
binding signal (PAX4 [12]): 10.7 upbm affinity estimate (log intensity, higher = more binding, comparable within an allelic series)

GGGATCAC
binding signal (SIX6 [1]): 9.32 upbm affinity estimate (log intensity, higher = more binding, comparable within an allelic series) | binding signal (SIX6 [4]): 11.1 upbm affinity estimate (log intensity, higher = more binding, comparable within an allelic series)

AATCGATT
binding signal (VENTX): 10.7 upbm affinity estimate (log intensity, higher = more binding, comparable within an allelic series) | binding signal (HOXB6 [23]): 9.7 upbm affinity estimate (log intensity, higher = more binding, comparable within an allelic series) | binding signal (HOXA4): 12 upbm affinity estimate (log intensity, higher = more binding, comparable within an allelic series) | binding signal (HOXB6 [24]): 11 upbm affinity estimate (log intensity, higher = more binding, comparable within an allelic series)
